The values that follow come from PubChem BioAssay.

Assay [1] is described as follows: rapamycin-like changes in RPL19A-GFP expression – cell-based, S. cerevisiae, multiplex flow cytometry, primary screen (AID 1862; in the data active means percent of DMSO control GFP below about 86%;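 further: lower values mimic rapamycin by blocking the RPL19A rise seen in DMSO cells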). Conditions: S. cerevisiae RPL19A-GFP strain, flow cytometry fluorescence, 3 h; at 10 µM; stronger effect = lower value.
Assay [2] in a line: TOR pathway GLN3 branch reporter MEP2-GFP changes – S. cerevisiae, multiplex flow cytometry, primary screen (AID 1867;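 active means GFP response, as percent of the DMSO control, above the screen-wide mean plus 3 SD, about 139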;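 further: median GFP channel fluorescence of barcode-gated MEP2-GFP cells measured by flow cytometry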). To be noted: S. cerevisiae MEP2-GFP strain, 3 h, at 10 µM, stronger effect = higher value, 100% means same as DMSO wells. (In flow cytometry, cells or beads pass a laser one at a time.)
Assay [3] can be described thus: TOR pathway RTG branch CIT2 reporter changes – S. cerevisiae, GFP fusion, multiplex flow cytometry, primary screen (AID 1870;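 active means percent response above a set limit, the screen-wide mean plus 3 SD, cut at about 130% in these data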;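 further: barcoded CIT2-GFP strain pooled with four other GFP strains with rapamycin as positive control; median GFP fluorescence per well over plate mean of DMSO wells so 100% = DMSO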). To be noted: S. cerevisiae CIT2-GFP expression, 3 h, at 10 µM, stronger effect = higher value.
A short description of assay [4]: TOR pathway LAP4-GFP level changes – S. cerevisiae, multiplex flow cytometry, primary screen (AID 1873;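 active means GFP signal, as percent of the solvent control, above the screen mean plus 3 SD, about 149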). To be noted: S. cerevisiae LAP4-GFP expression, 3 h, at 10 µM, stronger effect = higher value.
Assay [5] is described as follows: yeast AGP1-GFP level changes, GLN3 branch – cell-based, multiplex flow cytometry, S. cerevisiae, primary screen (AID 1887;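 active means GFP signal above the screen-wide mean plus 3 SD, that is over about 124.5% of the solvent control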;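 further: AGP1-GFP fusion strain of S. cerevisiae within a five-strain barcoded multiplex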). To be noted: 3 h, at 10 µM, stronger effect = higher value.
Assay [6] can be described thus: reduced mouse 2C T cell binding to pMHC/ICAM-1 vesicles – MLPCN validation set, flow cytometry, LFA-1/ICAM-1 modulator project, pilot screen (AID 2523;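 active means response below a set limit, under 55% cells CD8-positive and vesicle-bound, and CD8 cells' 90th-percentile brightness under 279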;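 on vesicle binding response: mean PE anti-B7-1 fluorescence of CD8+ cells relative to row control; 100% = QL9-loaded vesicles with DMSO vehicle in the same plate row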). Conditions: 2C mouse CD8+ T cells, at 7 µM, stronger effect = lower value; double positive events: measured here: CD8+/vesicle+ event percentage.
The target of assay [7] is Integrin beta-1 (Homo sapiens) + Integrin alpha-4 (Homo sapiens) (UniProt P13612+P05556). Kind of assay: alpha4beta1 integrin LIBS antibody binding reduction – U937 cells, HUTS-21 mAb, flow cytometry, validation set, VLA-4 allosteric modulator project, pilot screen (AID 2674;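 active means inhibition above 50%, about 3 SD of the validation set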;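 further: antibody binding induced by the VLA-4 ligand LDV present at three times its Kd; 0% = LDV ligand with antibody and no compound and 100% = antibody without LDV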). To be noted: HUTS-21 LIBS mAb binding, at 6.7 µM, stronger effect = higher value, binding induced by LDV ligand.

Assay [8] can be described thus: calorie-restriction mimetic ROS inhibitors, yeast – validation compound set, pilot screen (AID 2706;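 active means superoxide response below 65% of plate, a cut near 3 SD across the whole screen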;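 further: yeast exposed to compound for one week at 30 degrees C before staining; 100% = mean of all compound wells on the same plate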). To be noted: S. cerevisiae aging, superoxide DHE fluorescence; at 10 µM; stronger effect = lower value.
Assay [9] addresses Beta-adrenergic receptor kinase 1 (Homo sapiens) (UniProt P25098). Kind of assay: GRK2 binders displacing RNA aptamer, biochemical, validation, human GRK2, bead flow cytometry (AID 488806). Conditions: bead-bound GRK2, FAM-aptamer displacement, at 10 µM, stronger effect = higher value.
The target in assay [10] is Beta-2 adrenergic receptor (Homo sapiens) (UniProt P07550). Kind of assay: agonist-induced loss of surface beta2AR – cell-based, FAP fluorogen, flow cytometry, validation set, pilot screen (AID 504459;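 active means percent response above 42, roughly 3 SD of non-fluorescent test compounds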;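 further: agonist-driven loss of surface beta2AR via internalization measured by FAP dye flow cytometry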). Conditions: Am2.2-beta2AR cells, at 10 µM, stronger effect = higher value.
Assay [11] deals with AP-2 complex subunit beta (Homo sapiens) (UniProt P63010). Kind of assay: beta-arrestin/AP2 interaction blockers – biochemical, validation set, GST-AP2 beads, flow cytometry, pilot screen (AID 504541;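 active means inhibition above 54%, about 3 SD of non-fluorescent compounds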;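 further: AP2 carries R879A mutation and is captured from E. coli lysate; bead-bound FITC arrestin peptide fluorescence measuring arrestin peptide binding to AP2; 0% = DMSO wells and 100% = excess unlabeled arrestin peptide control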). To be noted: FITC arrestin peptide, at 10 µM, stronger effect = higher value, AP2 beta2 appendage fragment, R879A mutant.
Assay [12] in a line: cytosolic pH regulators acting via V-ATPase – S. cerevisiae, pHLuorin, HTS validation (AID 504600; in the data active means response above about 15%;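 further: plate controls were DMSO for no effect and reference compound for full effect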). Conditions: V-ATPase proton transport, at 10 µM, stronger effect = higher value.
Assay [13] has as its system anti-desmoglein-3 scFv antibody binding to human DSG3. Put plainly: blockers of pathogenic pemphigus antibody–desmoglein-3 binding – biochemical, validation compound set, bead-based, flow cytometry, pilot screen (AID 588368;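 active means binding below the plate cutoff, the plate median minus 3 SD, with a reading above zero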;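 further: signal is the median channel fluorescence of bead-bound GFP antibody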). To be noted: Protein G beads, DSG3-Fc, scFv-GFP binding, at 10 µM, stronger effect = lower value.
Assay [14] can be described thus: Nile Red efflux blockade in pump-expressing yeast – validation compound set, multiplex, phenotypic, pilot screen (AID 588506;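 active means efflux inhibition above 0.42, the validation set average plus 4 SD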;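 further: Nile Red retained in cells so higher fluorescence means more efflux inhibition; 0 = negative control wells and 1 = enniatin B 25 µM full block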). To be noted: S. cerevisiae pump-expressing triplex, Nile Red efflux flow cytometry; at 10 µM; stronger effect = higher value; the pumps come from Candida albicans.
Assay [15] deals with ATP-binding cassette sub-family B member 6 (Homo sapiens) (UniProt Q9NP58). Kind of assay: blockers of ABCB6-driven porphyrin uptake – K562-ABCB6 cells, flow cytometry, validation set, pilot screen (AID 588550;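 active means inhibition above the screen-wide mean plus 3 SD, about 51%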;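 further: 0% = DMSO wells and 100% = benzethonium chloride 70 µM positive control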). Conditions: K562-ABCB6 porphyrin accumulation, 1 h, at 10 µM, stronger effect = higher value.
A short description of assay [16]: AML differentiation inducers, ER-HoxA9 marrow cells – cell-based, GFP/MAC1 double positive, flow cytometry, validation set, primary screen (AID 588685;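 active means differentiation response of at least 50%, scaled between solvent and reference control, from cells with both markers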;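 further: compound exposure lasts four days before antibody staining and flow analysis; 0% = DMSO wells and 100% = 5 µM fulvestrant positive control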). Conditions: stronger effect = higher value, normalized: vehicle 0, fulvestrant 100.

Records with an inconclusive call do not appear. Active and inactive are the calls of the source.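 How the source made its calls, unless noted: active means aptamer binding inhibition above 30%, about 3 SD of noise from non-fluorescent compounds; inactive means inhibition at or below 30%.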

Sequence of Integrin beta-1 (Homo sapiens) + Integrin alpha-4 (Homo sapiens) (P05556 whole entry, looked up): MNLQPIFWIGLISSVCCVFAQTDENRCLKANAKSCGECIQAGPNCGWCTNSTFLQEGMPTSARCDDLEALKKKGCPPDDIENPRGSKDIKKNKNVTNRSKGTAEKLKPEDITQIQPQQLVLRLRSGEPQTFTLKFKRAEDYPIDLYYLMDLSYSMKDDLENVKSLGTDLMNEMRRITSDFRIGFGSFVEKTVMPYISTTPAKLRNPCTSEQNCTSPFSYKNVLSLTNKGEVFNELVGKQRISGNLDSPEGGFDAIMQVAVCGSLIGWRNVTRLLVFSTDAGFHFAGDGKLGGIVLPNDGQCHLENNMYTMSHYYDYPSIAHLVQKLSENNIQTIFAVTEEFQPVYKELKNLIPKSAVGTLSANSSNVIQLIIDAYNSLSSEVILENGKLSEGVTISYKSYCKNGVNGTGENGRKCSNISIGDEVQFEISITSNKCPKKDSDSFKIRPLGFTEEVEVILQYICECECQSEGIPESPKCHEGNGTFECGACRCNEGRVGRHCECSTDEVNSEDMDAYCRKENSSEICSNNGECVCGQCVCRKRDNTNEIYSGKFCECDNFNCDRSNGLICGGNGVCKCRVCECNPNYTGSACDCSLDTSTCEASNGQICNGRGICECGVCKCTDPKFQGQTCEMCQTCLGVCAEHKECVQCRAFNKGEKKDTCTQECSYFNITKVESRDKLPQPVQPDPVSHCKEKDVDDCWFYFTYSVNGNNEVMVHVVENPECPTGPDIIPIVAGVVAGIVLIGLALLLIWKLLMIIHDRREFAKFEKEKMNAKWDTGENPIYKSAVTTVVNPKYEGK
Sequence of Integrin beta-1 (Homo sapiens) + Integrin alpha-4 (Homo sapiens) (P13612 whole entry, looked up): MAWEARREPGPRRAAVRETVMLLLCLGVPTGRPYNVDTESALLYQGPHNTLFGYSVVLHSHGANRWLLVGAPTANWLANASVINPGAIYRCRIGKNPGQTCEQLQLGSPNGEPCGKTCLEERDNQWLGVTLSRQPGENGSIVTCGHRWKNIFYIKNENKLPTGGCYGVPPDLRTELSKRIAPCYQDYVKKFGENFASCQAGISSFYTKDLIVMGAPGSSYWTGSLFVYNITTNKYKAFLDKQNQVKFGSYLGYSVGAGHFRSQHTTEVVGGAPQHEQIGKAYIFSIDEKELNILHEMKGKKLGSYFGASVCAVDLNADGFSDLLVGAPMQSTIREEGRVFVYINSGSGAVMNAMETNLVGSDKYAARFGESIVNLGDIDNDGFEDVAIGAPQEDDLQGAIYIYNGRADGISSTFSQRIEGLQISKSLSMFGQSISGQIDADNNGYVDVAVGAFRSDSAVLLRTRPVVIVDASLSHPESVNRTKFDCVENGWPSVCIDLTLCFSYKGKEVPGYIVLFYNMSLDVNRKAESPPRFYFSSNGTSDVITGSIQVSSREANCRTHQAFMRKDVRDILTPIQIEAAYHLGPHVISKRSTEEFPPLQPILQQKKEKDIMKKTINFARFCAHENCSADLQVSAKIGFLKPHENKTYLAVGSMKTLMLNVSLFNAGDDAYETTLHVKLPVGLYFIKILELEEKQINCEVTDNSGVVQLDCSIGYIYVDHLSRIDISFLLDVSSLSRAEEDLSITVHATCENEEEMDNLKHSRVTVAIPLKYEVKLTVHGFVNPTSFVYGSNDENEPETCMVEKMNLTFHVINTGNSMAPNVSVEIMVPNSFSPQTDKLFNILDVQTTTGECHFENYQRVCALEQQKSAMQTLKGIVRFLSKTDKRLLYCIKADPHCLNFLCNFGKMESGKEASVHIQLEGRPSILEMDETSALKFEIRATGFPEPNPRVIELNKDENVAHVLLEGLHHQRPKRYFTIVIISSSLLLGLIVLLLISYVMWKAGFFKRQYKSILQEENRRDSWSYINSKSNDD
Sequence of Beta-2 adrenergic receptor (Homo sapiens) (P07550 whole entry, looked up): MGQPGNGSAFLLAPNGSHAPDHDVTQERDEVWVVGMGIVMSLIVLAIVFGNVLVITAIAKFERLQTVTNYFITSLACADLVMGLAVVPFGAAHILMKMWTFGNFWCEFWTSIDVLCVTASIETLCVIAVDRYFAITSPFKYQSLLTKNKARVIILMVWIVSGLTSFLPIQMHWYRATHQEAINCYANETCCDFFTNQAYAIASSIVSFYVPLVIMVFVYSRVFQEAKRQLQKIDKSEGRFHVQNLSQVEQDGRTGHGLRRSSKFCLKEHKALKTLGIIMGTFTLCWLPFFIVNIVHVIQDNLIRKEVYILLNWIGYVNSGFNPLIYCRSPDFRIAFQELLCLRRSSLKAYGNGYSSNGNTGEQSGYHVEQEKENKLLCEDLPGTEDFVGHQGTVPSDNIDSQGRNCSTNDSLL
Sequence of ATP-binding cassette sub-family B member 6 (Homo sapiens) (Q9NP58 whole entry, looked up): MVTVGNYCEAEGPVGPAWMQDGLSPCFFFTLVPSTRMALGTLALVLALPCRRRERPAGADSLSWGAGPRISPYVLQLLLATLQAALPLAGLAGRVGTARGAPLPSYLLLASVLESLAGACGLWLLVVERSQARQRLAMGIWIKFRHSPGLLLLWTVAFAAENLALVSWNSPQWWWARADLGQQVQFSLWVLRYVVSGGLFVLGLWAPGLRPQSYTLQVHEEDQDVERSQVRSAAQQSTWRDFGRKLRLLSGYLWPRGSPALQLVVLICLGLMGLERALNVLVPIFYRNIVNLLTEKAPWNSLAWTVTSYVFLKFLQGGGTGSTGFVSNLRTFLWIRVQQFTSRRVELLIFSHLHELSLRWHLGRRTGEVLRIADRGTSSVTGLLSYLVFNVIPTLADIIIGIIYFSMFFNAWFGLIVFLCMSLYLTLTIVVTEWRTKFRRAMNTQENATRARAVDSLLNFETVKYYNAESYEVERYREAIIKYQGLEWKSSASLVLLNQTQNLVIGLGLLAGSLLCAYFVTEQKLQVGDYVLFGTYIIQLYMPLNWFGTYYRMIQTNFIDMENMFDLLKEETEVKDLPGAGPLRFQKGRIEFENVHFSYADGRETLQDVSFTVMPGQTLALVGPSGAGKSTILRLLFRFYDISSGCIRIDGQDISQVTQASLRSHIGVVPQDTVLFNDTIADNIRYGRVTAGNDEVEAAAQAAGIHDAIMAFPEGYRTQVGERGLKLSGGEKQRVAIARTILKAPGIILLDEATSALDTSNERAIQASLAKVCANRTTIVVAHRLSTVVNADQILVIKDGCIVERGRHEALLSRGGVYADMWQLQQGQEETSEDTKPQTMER
Sequence of AP-2 complex subunit beta (Homo sapiens) (P63010 whole entry, looked up, the tested form may be a part, one chain of several): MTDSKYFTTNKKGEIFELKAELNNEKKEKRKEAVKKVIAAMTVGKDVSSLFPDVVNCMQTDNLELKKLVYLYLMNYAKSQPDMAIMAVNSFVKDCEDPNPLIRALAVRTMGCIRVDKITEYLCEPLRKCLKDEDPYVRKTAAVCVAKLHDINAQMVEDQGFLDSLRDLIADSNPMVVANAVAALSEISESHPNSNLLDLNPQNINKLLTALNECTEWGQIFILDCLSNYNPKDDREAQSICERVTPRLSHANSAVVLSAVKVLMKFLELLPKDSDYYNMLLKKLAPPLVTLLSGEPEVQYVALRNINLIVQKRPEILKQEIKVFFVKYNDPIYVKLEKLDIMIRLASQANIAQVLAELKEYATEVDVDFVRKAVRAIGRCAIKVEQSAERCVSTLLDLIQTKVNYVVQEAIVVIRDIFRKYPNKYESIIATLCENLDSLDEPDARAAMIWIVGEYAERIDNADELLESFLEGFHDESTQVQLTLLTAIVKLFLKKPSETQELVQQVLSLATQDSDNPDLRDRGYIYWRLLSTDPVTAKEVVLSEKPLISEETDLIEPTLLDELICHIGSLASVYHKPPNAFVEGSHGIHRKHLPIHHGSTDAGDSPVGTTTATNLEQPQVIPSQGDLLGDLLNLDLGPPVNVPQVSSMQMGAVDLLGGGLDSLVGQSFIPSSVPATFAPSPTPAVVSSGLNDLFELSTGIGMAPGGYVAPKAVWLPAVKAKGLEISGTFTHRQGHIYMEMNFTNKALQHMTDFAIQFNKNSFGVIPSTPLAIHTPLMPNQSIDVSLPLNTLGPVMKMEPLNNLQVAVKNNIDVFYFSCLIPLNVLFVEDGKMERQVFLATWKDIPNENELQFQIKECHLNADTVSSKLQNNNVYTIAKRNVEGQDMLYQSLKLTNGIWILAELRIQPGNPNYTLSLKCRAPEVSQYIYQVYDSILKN
Sequence of Beta-adrenergic receptor kinase 1 (Homo sapiens) (P25098 whole entry, looked up): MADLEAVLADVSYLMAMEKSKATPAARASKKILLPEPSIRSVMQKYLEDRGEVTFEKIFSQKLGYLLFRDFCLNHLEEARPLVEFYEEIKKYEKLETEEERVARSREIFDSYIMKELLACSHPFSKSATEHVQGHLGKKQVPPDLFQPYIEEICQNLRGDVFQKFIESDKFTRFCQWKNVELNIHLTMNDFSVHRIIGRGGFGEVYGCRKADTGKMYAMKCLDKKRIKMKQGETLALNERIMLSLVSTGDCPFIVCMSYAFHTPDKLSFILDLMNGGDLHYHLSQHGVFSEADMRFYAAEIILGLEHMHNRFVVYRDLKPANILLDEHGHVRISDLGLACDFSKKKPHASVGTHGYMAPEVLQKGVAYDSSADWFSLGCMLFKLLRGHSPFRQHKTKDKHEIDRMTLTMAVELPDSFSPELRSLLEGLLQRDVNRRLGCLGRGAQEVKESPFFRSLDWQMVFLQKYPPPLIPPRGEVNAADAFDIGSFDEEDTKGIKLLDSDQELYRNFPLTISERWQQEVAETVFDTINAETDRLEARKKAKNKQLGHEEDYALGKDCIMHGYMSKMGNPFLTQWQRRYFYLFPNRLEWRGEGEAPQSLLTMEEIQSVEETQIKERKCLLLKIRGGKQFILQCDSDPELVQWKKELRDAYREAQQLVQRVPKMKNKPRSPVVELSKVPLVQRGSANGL

In general, inhibition refers to the drop in the measured response relative to a control, in per cent. On to `CC(=O)C1=C(O)C(=O)N(Cc2cccnc2)C1c1ccc(C(C)C)cc1` (stereo not drawn), for which the percent of DMSO control GFP in [1] is 97.5% (inactive). Also, the GFP response vs DMSO is 109% (inactive) in assay [2] and 113% (inactive) in assay [4]. Also, the percent response of DMSO control in assay [3] was 100% (inactive). Further, the GFP response, % of DMSO in assay [5] is 104% (inactive). Also, the double positive events in assay [6] came out at 59.9%. Also, the vesicle binding response in [6] was 152% (inactive). Also, the inhibition is -6.23% (inactive) in assay [7], 5.98% (inactive) in assay [11] and 1% (inactive) in assay [15]. Moreover, the superoxide response (% of plate) in assay [8] was 84.1% (inactive). Moreover, the aptamer binding inhibition in [9] is -1% (inactive). Further, the values for the response in assay [10] and in assay [12] were -27.3% (inactive) and 2.79% (inactive), respectively. Besides, the binding (% of control) in assay [13] is 102% (inactive). For the same compound, the efflux inhibition (fraction of control) in [14] is 0.08 (inactive). Further, the differentiation response in assay [16] was -5.97% (inactive).

On to `Cc1[nH]nc(-c2ccc(O)cc2O)c1Oc1ccccc1`, for which the percent of DMSO control GFP in assay [1] is 106% (inactive). The GFP response vs DMSO in assay [2] is 100% (inactive); in assay [4], 93.3% (inactive). Besides, the percent response of DMSO control in assay [3] was 114% (inactive). Further, the GFP response, % of DMSO in assay [5] is 103% (inactive). The compound also showed a double positive events in assay [6] of 61.9%. In addition, in assay [6], the vesicle binding response was 53.1% (inactive). Also, the figures for the inhibition in assay [7], in assay [11] and in assay [15] were 4.73% (inactive), -10.9% (inactive) and 3% (inactive), respectively. The superoxide response (% of plate) in [8] was 95.8% (inactive). In addition, in [9], the aptamer binding inhibition is 1% (inactive). Also, the response in assay [10] is -4.61% (inactive); in assay [12], -4.45% (inactive). Also, the binding (% of control) in [13] was 96.3% (inactive). Moreover, in assay [14], the efflux inhibition (fraction of control) is -0.32 (inactive). For the same compound, in [16], the differentiation response is 8.06% (inactive).

For `Clc1ccc(CCNc2ncnc3nc[nH]c23)cc1`, the percent of DMSO control GFP in assay [1] is 97.4% (inactive). In addition, the figures for the GFP response vs DMSO in [2] and in assay [4] were 108% (inactive) and 105% (inactive), respectively. For the same compound, the percent response of DMSO control in assay [3] was 92% (inactive). The GFP response, % of DMSO in assay [5] was 99.7% (inactive). The compound further had a double positive events in assay [6] of 60.8%. In addition, the vesicle binding response in [6] is 127% (inactive). The inhibition was 0.94% (inactive) in assay [7], 5.59% (inactive) in assay [11] and 10% (inactive) in assay [15]. Moreover, the superoxide response (% of plate) in assay [8] is 108% (inactive). Besides, the aptamer binding inhibition in assay [9] is 4% (inactive). In addition, the response in [10] is -5.61% (inactive); in assay [12] it was -0.06% (inactive). The binding (% of control) in assay [13] was 97.2% (inactive). Also, the efflux inhibition (fraction of control) in [14] was 0.08 (inactive). Moreover, the differentiation response in assay [16] was -0.8% (inactive).

With `COCCCN1C(=O)C(=O)/C(=C(/O)c2ccc3c(c2)CC(C)O3)C1c1cccnc1` (stereo not drawn), in assay [1], the percent of DMSO control GFP is 101% (inactive). Besides, the values for the GFP response vs DMSO in [2] and in [4] were 102% (inactive) and 114% (inactive), respectively. Also, in assay [3], the percent response of DMSO control is 101% (inactive). In addition, the GFP response, % of DMSO in assay [5] was 111% (inactive). In [6], this compound gave a double positive events of 59%. For the same compound, the vesicle binding response in assay [6] is 137% (inactive). The inhibition in assay [7] was 3.14% (inactive); in assay [11], 1.96% (inactive); in assay [15] it was 4% (inactive). Moreover, in [8], the superoxide response (% of plate) was 97.1% (inactive). The aptamer binding inhibition in assay [9] is -1% (inactive). The response is -22.5% (inactive) in assay [10] and -1.78% (inactive) in assay [12]. Moreover, in assay [13], the binding (% of control) was 108% (inactive). Also, in assay [14], the efflux inhibition (fraction of control) was 0 (inactive). The differentiation response in assay [16] is -9.91% (inactive).
